Laboratory results reported in the antibiotic and cytotoxicity screens of Wong et al. (2023).
Screen size: about 39,000 compounds; about 1,500 (3.8%) were called active. For the sample, actives were picked, then their nearest neighbours and some compounds at random.

system: HSkMC (human skeletal muscle cells); test: cytotoxicity call (relative viability < 0.9); conditions: 10 µM

Row | Compound | cytotoxicity call
1 | C[C@H](CO)N1C[C@H](C)[C@@H](CN(C)S(=O)(=O)c2ccc(-c3ccccc3)cc2)OCc2cn(nn2)CCCC1=O | inactive
2 | C[C@]12CC[C@@H]3[C@]4(C=C[C@@]5(C=C4C(=O)C4CCCCC4)C[C@@H](O)CC[C@]35C)[C@@H]1CC[C@@]2(O)CN1CCC(n2c(=O)[nH]c3ccccc32)CC1 | inactive
3 | NC(=O)N1CCC(CC(=O)N2CCC([C@H]3c4ncc(Br)cc4CCc4cc(Cl)cc(Br)c43)CC2)CC1 | inactive
4 | C[C@H](CO)N1C[C@H](C)[C@H](CN(C)S(=O)(=O)c2ccc(F)cc2)Oc2ccc(NC(=O)Nc3ccc(C(F)(F)F)cc3)cc2C1=O | active
5 | C[C@H](CO)N1C[C@H](C)[C@@H](CN(C)Cc2ccc3c(c2)OCO3)Oc2cc(C#CCN(C)C)ccc2S1(=O)=O | inactive
6 | C[C@H]1CN([C@@H](C)CO)C(=O)Cc2cc(NC(=O)Nc3cccc4c3CCCC4)ccc2O[C@H]1CN(C)S(=O)(=O)c1ccc(Oc2ccccc2)cc1 | inactive
7 | O=C(O)c1cc(F)c2nc(N3[C@@H]4CC[C@H]3C[C@@H](OCc3c(-c5ccccc5OC(F)(F)F)noc3C3CC3)C4)sc2c1 | inactive
8 | CO[C@@H]1[C@H](O[P@@](=O)(OC[C@H]2O[C@@H](n3cnc4c(N)ncnc43)C[C@@H]2O)SCOC(=O)OC(C)C)[C@@H](CO)O[C@H]1n1ccc(=O)[nH]c1=O | inactive
9 | C[C@H](CO)N1C[C@H](C)[C@@H](CN(C)C(=O)Nc2cccc3ccccc23)Oc2ccc(NC(=O)Cc3cn(C)c4ccccc34)cc2C1=O | inactive
10 | O=C1c2ccc3c4c(ccc(c24)C(=O)N1CCCCO)C(=O)N(CCCCO)C3=O | active
11 | CC(C)NC(=O)N(C)C[C@@H]1OCCCC[C@H](C)Oc2ccc(NC(=O)Nc3ccc(F)cc3)cc2C(=O)N([C@H](C)CO)C[C@@H]1C | inactive
12 | COc1ccc2c3c(n(c2c1)C)[C@H](CO)N(C[C@]13CCN(CC1)C(=O)c1cnccn1)C(=O)c1cnccn1 | inactive
13 | C[C@@H]1CCCCO[C@H](CN(C)C(=O)Cc2ccccc2)[C@@H](C)CN([C@H](C)CO)C(=O)c2cc(NC(=O)C3CCCCC3)ccc2O1 | inactive
14 | C[C@@H]1CCCCO[C@H](CN(C)CC2CC2)[C@@H](C)CN([C@H](C)CO)C(=O)c2cc(NS(=O)(=O)c3ccc(Cl)cc3)ccc2O1 | inactive
15 | CCC(=O)OC1(C(=O)CCl)C(C)CC2C3CCC4=CC(=O)C=CC4(C)C3(F)C(O)CC21C (configuration not stated) | inactive
16 | NS(=O)(=O)C#Cc1ccccc1 | active
17 | Cc1cc([N+](=O)[O-])nn1CC(=O)N1CCOCC1 | inactive
18 | COc1ccc(S(=O)(=O)Nc2ccc3c(c2)C(=O)N([C@H](C)CO)C[C@@H](C)[C@H](CN(C)S(C)(=O)=O)O3)cc1 | inactive
19 | C[C@@H]1CN([C@H](C)CO)C(=O)Cc2cc(NC(=O)Nc3ccccc3)ccc2O[C@H]1CN(C)Cc1ccc(Cl)c(Cl)c1 | active
20 | C[C@@H]1CN([C@@H](C)CO)C(=O)c2cc(NC(=O)Nc3ccc(C(F)(F)F)cc3)ccc2O[C@@H](C)CCCCO[C@@H]1CN(C)S(=O)(=O)c1cccs1 | inactive
21 | Cc1noc(C)c1S(=O)(=O)N(C)C[C@H]1Oc2ccc(NC(=O)Cn3cnnn3)cc2C(=O)N([C@@H](C)CO)C[C@H]1C | inactive
22 | C[C@H](CO)N1C[C@H](C)[C@H](CN(C)Cc2cccc(C(F)(F)F)c2)Oc2ncc(-c3cccc(F)c3)cc2C1=O | inactive

Row | Compound | cytotoxicity call
23 | C[C@@H]1CCCCO[C@H](CN(C)Cc2ccccc2)[C@@H](C)CN([C@H](C)CO)C(=O)c2cc(NS(=O)(=O)c3ccccc3)ccc2O1 | inactive
24 | C[C@@H]1CN([C@@H](C)CO)C(=O)c2cc(NC(=O)C3CCCCC3)ccc2O[C@@H](C)CCCCO[C@@H]1CN(C)C(=O)Nc1cccc2ccccc12 | inactive
25 | O=C(O)C[C@](O)(Cc1ccc(O)cc1)C(=O)O | inactive
26 | COc1ccc(NC(=O)N(C)C[C@@H]2OCCCC[C@H](C)Oc3ccc(NC(=O)Cc4ccccc4)cc3C(=O)N([C@H](C)CO)C[C@@H]2C)cc1 | inactive
27 | NCCCCCNC(=O)[C@H]1C[C@H]2C(=O)NCC(=O)N2[C@H]1c1cccc(OCCO)c1 | inactive
28 | C[C@H](CO)N1C[C@H](C)[C@@H](CN(C)Cc2ccc(-c3ccccc3)cc2)Oc2c(NC(=O)Nc3ccccc3)cccc2C1=O | inactive
29 | O=[N+]([O-])c1ccc(Oc2ccc(-c3ccccc3)cc2)cc1 | inactive
30 | C[C@@H]1CN([C@@H](C)CO)C(=O)c2cc(NS(=O)(=O)c3ccc(Cl)cc3)ccc2O[C@@H]1CN(C)Cc1ccc(Oc2ccccc2)cc1 | active
31 | O=C(N[C@@H]1CC=CC[C@H](CC(=O)N(CCO)Cc2ccccc2)C(=O)NC[C@H](c2ccccc2)OC1=O)OCC1c2ccccc2-c2ccccc21 | inactive
32 | C[C@H](CO)N1C[C@H](C)[C@H](CN(C)C(=O)Nc2ccc(F)cc2)OCCCC[C@H](C)Oc2ccc(NS(=O)(=O)c3ccccc3)cc2C1=O | inactive
33 | COc1cccc2c1C(=O)c1c(O)c3c(c(O)c1C2=O)CC(O)(C(=O)CO)CC3OC1CC(N)C(O)C(C)O1.Cl (configuration not stated) | inactive
34 | C[C@@H]1CN([C@H](C)CO)C(=O)Cc2cc(NS(=O)(=O)c3cn(C)cn3)ccc2O[C@@H]1CN(C)C(=O)Nc1ccc(F)cc1 | inactive
35 | C[C@H](CO)N1C[C@H](C)[C@H](CN(C)S(=O)(=O)c2ccc(Cl)cc2)Oc2c(NC(=O)c3ccc(-c4nccs4)cc3)cccc2C1=O | inactive
36 | C[C@@H]1CN([C@H](C)CO)C(=O)c2cc(NC(=O)Nc3cccc4ccccc34)ccc2O[C@@H]1CN(C)C(=O)NC1CCCCC1 | inactive
37 | Cc1c(N)nc([C@H](CC(N)=O)NC[C@H](N)C(N)=O)nc1C(=O)N[C@H](C(=O)N[C@H](C)[C@@H](O)[C@H](C)C(=O)N[C@H](C(=O)NCCc1nc(-c2nc(C(=O)NCCCNCCCCN)cs2)cs1)[C@@H](C)O)[C@@H](O[C@@H]1O[C@@H](CO)[C@@H](O)[C@H](O)[C@@H]1O[C@@H]1O[C@H](CO)[C@@H](O)[C@H](OC(N)=O)[C@@H]1O)c1c[nH]cn1 | active
38 | N#CC(c1ccccc1)(c1ccccc1)c1ccccc1Cl | inactive
39 | CCC(=C(c1ccccc1)c1ccc(OCCN(C)C)cc1)c1ccccc1.O=C(O)CC(O)(CC(=O)O)C(=O)O | inactive
40 | C[C@H]1CN([C@@H](C)CO)C(=O)c2cccc(NS(=O)(=O)c3cn(C)cn3)c2O[C@@H]1CN(C)C(=O)NC1CCCCC1 | inactive
41 | C[C@H](CO)N1C[C@H](C)[C@H](CN(C)C(=O)C2CCCCC2)Oc2cc(C#Cc3ccncc3)ccc2S1(=O)=O | inactive
42 | C[C@@H]1CN([C@H](C)CO)C(=O)c2cc(NS(=O)(=O)c3ccc(F)cc3)ccc2O[C@H]1CN(C)Cc1ccncc1 | inactive
43 | COc1ccc(S(=O)(=O)N(C)C[C@H]2Oc3ccc(NC(=O)Nc4c(C)noc4C)cc3C(=O)N([C@@H](C)CO)C[C@H]2C)cc1 | inactive
44 | C[C@@H]1CCCCO[C@H](CN(C)Cc2ccc(Cl)c(Cl)c2)[C@@H](C)CN([C@H](C)CO)C(=O)c2cc(NC(=O)NC3CCCCC3)ccc2O1 | inactive

Row | Compound | cytotoxicity call
45 | C[C@@H]1CN([C@H](C)CO)C(=O)c2cccc(NC(=O)Nc3ccc(C(F)(F)F)cc3)c2O[C@@H]1CN(C)Cc1ccc(-c2ccccc2)cc1 | active
46 | C[C@@H]1CCCCO[C@H](CN(C)Cc2ccc(Cl)c(Cl)c2)[C@H](C)CN([C@@H](C)CO)C(=O)c2cc(NC(=O)Nc3ccc4c(c3)OCO4)ccc2O1 | active
47 | O=C(C[C@@H]1C[C@H]2c3cc(NC(=O)C4CCOCC4)ccc3O[C@H]2[C@H](CO)O1)NCc1ccc2c(c1)OCO2 | inactive
48 | C[C@H](CO)N1C[C@H](C)[C@H](CN(C)C(=O)Nc2ccc(F)cc2)Oc2ccc(NC(=O)Nc3ccc(C(F)(F)F)cc3)cc2C1=O | inactive
49 | C[C@@H]1CCCCO[C@H](CN(C)Cc2ccccc2)[C@H](C)CN([C@H](C)CO)C(=O)c2cc(NC(=O)Nc3ccc(C(F)(F)F)cc3)ccc2O1 | active
50 | O=C(Nc1ccc([N+](=O)[O-])cc1Cl)c1cc(Cl)ccc1O | active
51 | CC(C)C[C@H](NC(=O)[C@@H](Cc1c[nH]c2ccccc12)NC(=O)[C@H](Cc1ccc(O)cc1)NC(=O)[C@H](CO)NC(=O)[C@H](Cc1c[nH]c2ccccc12)NC(=O)[C@H](Cc1cnc[nH]1)NC(=O)[C@@H]1CCC(=O)N1)C(=O)N[C@@H](CCCNC(=N)N)C(=O)N1CCC[C@H]1C(=O)NCC(N)=O | inactive
52 | COc1ccc(S(=O)(=O)N(C)C[C@H]2OCCCC[C@@H](C)Oc3ccc(NC(=O)Nc4ccc5c(c4)OCO5)cc3C(=O)N([C@@H](C)CO)C[C@@H]2C)cc1 | inactive
53 | CN(C)CCN1C[C@H]2OCCN(Cc3cnn(C)c3)[C@H]2C1 | inactive
54 | C[C@@H]1CN([C@@H](C)CO)C(=O)c2cccc(NC(=O)c3nc4ccccc4s3)c2O[C@@H]1CN(C)S(C)(=O)=O | inactive
55 | Cc1ccc(S(=O)(=O)Nc2ccc3c(c2)C(=O)N([C@H](C)CO)C[C@@H](C)[C@@H](CN(C)C(=O)Nc2cccc4ccccc24)O3)cc1 | inactive
56 | C[C@@H]1CCCCO[C@@H](CN(C)Cc2ccc(Cl)c(Cl)c2)[C@H](C)CN([C@H](C)CO)C(=O)c2cc(NC(=O)CCC(F)(F)F)ccc2O1 | inactive
57 | C[C@H](CO)N1C[C@H](C)[C@H](CN(C)C(=O)Nc2cccc3ccccc23)Oc2ccc(NC(=O)Nc3ccccc3)cc2C1=O | inactive
58 | CC(C)Cc1ccc([C@@H](C)C(=O)Nc2ccc(Cl)cc2)cc1 | inactive
59 | C[C@H](CO)N1C[C@H](C)[C@@H](CN(C)Cc2ccc(C(F)(F)F)cc2)Oc2ccc(NC(=O)Cn3cnnn3)cc2CC1=O | inactive
60 | C=C(C)C(=O)N1CCC=CC1=O | active
61 | COC(=O)[C@H](Cc1ccccc1)NC(=O)[C@@H](N)CC(=O)O | inactive
62 | C[C@H]1CN([C@@H](C)CO)C(=O)c2cc(NC(=O)Nc3ccc4c(c3)OCO4)ccc2O[C@H]1CN(C)Cc1ccc(C(F)(F)F)cc1 | inactive
63 | C[C@H](CO)N1C[C@H](C)[C@@H](CN(C)S(=O)(=O)c2ccccc2)Oc2ncc(C#Cc3ccccc3F)cc2C1=O | inactive
64 | C[C@H]1CN([C@@H](C)CO)C(=O)Cc2cc(NS(C)(=O)=O)ccc2O[C@@H]1CN(C)C(=O)Nc1ccc2c(c1)OCO2 | inactive
65 | C[C@@H]1CN([C@@H](C)CO)C(=O)Cc2cc(NC(=O)Nc3ccc(C(F)(F)F)cc3)ccc2O[C@H]1CN(C)S(C)(=O)=O | inactive
